# B1: unnamed (peptide)
# chain: FPPKRKPLLRPQRSD
# Biological target: AgAbp1
# Assay: SPOT peptide array binding signal intensity (averaged, normalized) (arbitrary units (background-subtracted, floor 0; scale differs between SH3 domains)); higher = stronger binding of the SH3 domain to the peptide
# How it was run: (§1)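 Detection of bound protein relied on anti-GST antibody, an HRP anti-mouse secondary and luminol, with imaging and quantification in Genespotter. The bound protein was GST-fused SH3 domains from four yeast species, incubated at 10 μg/ml overnight at 4°C in TBS-based blocking buffer on cellulose membranes carrying synthetic 15-mer peptides with cysteines replaced by serines. Binding signal is normalized, background-subtracted spot intensity averaged over replicates, in arbitrary units that differ between domains.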
row,Binder,SPOT peptide array binding signal intensity
1,B1,766

# Biological target: AgBbc1
# Assay: as above
# How it was run: as §1
row,Binder,SPOT peptide array binding signal intensity
1,B1,332

# Biological target: AgBem1-D1
# Assay: as above
# How it was run: as §1
row,Binder,SPOT peptide array binding signal intensity
1,B1,170

# Biological target: AgBzz1-D1
# Assay: as above
# How it was run: as §1
row,Binder,SPOT peptide array binding signal intensity
1,B1,59

# Biological target: AgBzz1-D2
# Assay: as above
# How it was run: as §1
row,Binder,SPOT peptide array binding signal intensity
1,B1,81

# Biological target: AgCyk3
# Assay: as above
# How it was run: as §1
row,Binder,SPOT peptide array binding signal intensity
1,B1,3.5

# Biological target: AgFus1
# Assay: as above
# How it was run: as §1
row,Binder,SPOT peptide array binding signal intensity
1,B1,303

# Biological target: AgHof1
# Assay: as above
# How it was run: as §1
row,Binder,SPOT peptide array binding signal intensity
1,B1,156

# Biological target: AgHse1
# Assay: as above
# How it was run: as §1
row,Binder,SPOT peptide array binding signal intensity
1,B1,294

# Biological target: AgLsb1
# Assay: as above
# How it was run: as §1
row,Binder,SPOT peptide array binding signal intensity
1,B1,26.5

# Biological target: AgLsb4
# Assay: as above
# How it was run: as §1
row,Binder,SPOT peptide array binding signal intensity
1,B1,33.5

# Biological target: AgMyo5
# Assay: as above
# How it was run: as §1
row,Binder,SPOT peptide array binding signal intensity
1,B1,≤ 0

# Biological target: AgNbp2
# Assay: as above
# How it was run: as §1
row,Binder,SPOT peptide array binding signal intensity
1,B1,590

# Biological target: AgRvs167
# Assay: as above
# How it was run: as §1
row,Binder,SPOT peptide array binding signal intensity
1,B1,9

# Biological target: AgSho1
# Assay: as above
# How it was run: as §1
row,Binder,SPOT peptide array binding signal intensity
1,B1,45

# Biological target: AgSla1-D1-D2
# Assay: as above
# How it was run: as §1
row,Binder,SPOT peptide array binding signal intensity
1,B1,230

# Biological target: AgSla1-D3
# Assay: as above
# How it was run: as §1
row,Binder,SPOT peptide array binding signal intensity
1,B1,5

# Biological target: CaAbp1-D1
# Assay: as above
# How it was run: as §1
row,Binder,SPOT peptide array binding signal intensity
1,B1,1450

# Biological target: CaAbp1-D2
# Assay: as above
# How it was run: as §1
row,Binder,SPOT peptide array binding signal intensity
1,B1,2460

# Biological target: CaBbc1
# Assay: as above
# How it was run: as §1
row,Binder,SPOT peptide array binding signal intensity
1,B1,793

# Biological target: CaBem1-D1
# Assay: as above
# How it was run: as §1
row,Binder,SPOT peptide array binding signal intensity
1,B1,934

# Biological target: CaBzz1-D1
# Assay: as above
# How it was run: as §1
row,Binder,SPOT peptide array binding signal intensity
1,B1,257

# Biological target: CaBzz1-D2
# Assay: as above
# How it was run: as §1
row,Binder,SPOT peptide array binding signal intensity
1,B1,135

# Biological target: CaCyk3
# Assay: as above
# How it was run: as §1
row,Binder,SPOT peptide array binding signal intensity
1,B1,292

# Biological target: CaFus1
# Assay: as above
# How it was run: as §1
row,Binder,SPOT peptide array binding signal intensity
1,B1,589

# Biological target: CaHof1
# Assay: as above
# How it was run: as §1
row,Binder,SPOT peptide array binding signal intensity
1,B1,1.25

# Biological target: CaHse1
# Assay: as above
# How it was run: as §1
row,Binder,SPOT peptide array binding signal intensity
1,B1,57.2

# Biological target: CaLsb1
# Assay: as above
# How it was run: as §1
row,Binder,SPOT peptide array binding signal intensity
1,B1,≤ 0

# Biological target: CaLsb4
# Assay: as above
# How it was run: as §1
row,Binder,SPOT peptide array binding signal intensity
1,B1,1020

# Biological target: CaMyo5
# Assay: as above
# How it was run: as §1
row,Binder,SPOT peptide array binding signal intensity
1,B1,12

# Biological target: CaNbp2
# Assay: as above
# How it was run: as §1
row,Binder,SPOT peptide array binding signal intensity
1,B1,371

# Biological target: CaRvs167
# Assay: as above
# How it was run: as §1
row,Binder,SPOT peptide array binding signal intensity
1,B1,221

# Biological target: CaRvs167-3
# Assay: as above
# How it was run: as §1
row,Binder,SPOT peptide array binding signal intensity
1,B1,18.5

# Biological target: CaSho1
# Assay: as above
# How it was run: as §1
row,Binder,SPOT peptide array binding signal intensity
1,B1,245

# Biological target: CaSla1-D1-D2
# Assay: as above
# How it was run: as §1
row,Binder,SPOT peptide array binding signal intensity
1,B1,872

# Biological target: CaSla1-D3
# Assay: as above
# How it was run: as §1
row,Binder,SPOT peptide array binding signal intensity
1,B1,9.75

# Biological target: ScAbp1
# Assay: as above
# How it was run: as §1
row,Binder,SPOT peptide array binding signal intensity
1,B1,598

# Biological target: ScBbc1
# Assay: as above
# How it was run: as §1
row,Binder,SPOT peptide array binding signal intensity
1,B1,294

# Biological target: ScBem1-D1
# Assay: as above
# How it was run: as §1
row,Binder,SPOT peptide array binding signal intensity
1,B1,87

# Biological target: ScBzz1-D1
# Assay: as above
# How it was run: as §1
row,Binder,SPOT peptide array binding signal intensity
1,B1,10.5

# Biological target: ScBzz1-D2
# Assay: as above
# How it was run: as §1
row,Binder,SPOT peptide array binding signal intensity
1,B1,50

# Biological target: ScCyk3
# Assay: as above
# How it was run: as §1
row,Binder,SPOT peptide array binding signal intensity
1,B1,38

# Biological target: ScFus1
# Assay: as above
# How it was run: as §1
row,Binder,SPOT peptide array binding signal intensity
1,B1,138

# Biological target: ScHof1
# Assay: as above
# How it was run: as §1
row,Binder,SPOT peptide array binding signal intensity
1,B1,0.25

# Biological target: ScHse1
# Assay: as above
# How it was run: as §1
row,Binder,SPOT peptide array binding signal intensity
1,B1,1190

# Biological target: ScLsb1
# Assay: as above
# How it was run: as §1
row,Binder,SPOT peptide array binding signal intensity
1,B1,27.8

# Biological target: ScLsb2
# Assay: as above
# How it was run: as §1
row,Binder,SPOT peptide array binding signal intensity
1,B1,30

# Biological target: ScLsb3
# Assay: as above
# How it was run: as §1
row,Binder,SPOT peptide array binding signal intensity
1,B1,2030

# Biological target: ScLsb4
# Assay: as above
# How it was run: as §1
row,Binder,SPOT peptide array binding signal intensity
1,B1,71

# Biological target: ScMyo3
# Assay: as above
# How it was run: as §1
row,Binder,SPOT peptide array binding signal intensity
1,B1,7.75

# Biological target: ScMyo5
# Assay: as above
# How it was run: as §1
row,Binder,SPOT peptide array binding signal intensity
1,B1,2.75

# Biological target: ScNbp2
# Assay: as above
# How it was run: as §1
row,Binder,SPOT peptide array binding signal intensity
1,B1,761

# Biological target: ScPex13
# Assay: as above
# How it was run: as §1
row,Binder,SPOT peptide array binding signal intensity
1,B1,52.5

# Biological target: ScRvs167
# Assay: as above
# How it was run: as §1
row,Binder,SPOT peptide array binding signal intensity
1,B1,410

# Biological target: ScSho1
# Assay: as above
# How it was run: as §1
row,Binder,SPOT peptide array binding signal intensity
1,B1,1040

# Biological target: ScSla1-D1-D2
# Assay: as above
# How it was run: as §1
row,Binder,SPOT peptide array binding signal intensity
1,B1,1030

# Biological target: ScSla1-D3
# Assay: as above
# How it was run: as §1
row,Binder,SPOT peptide array binding signal intensity
1,B1,16

# Biological target: SpAbp1-D1
# Assay: as above
# How it was run: as §1
row,Binder,SPOT peptide array binding signal intensity
1,B1,874

# Biological target: SpBbc1
# Assay: as above
# How it was run: as §1
row,Binder,SPOT peptide array binding signal intensity
1,B1,37

# Biological target: SpBzz1-D1
# Assay: as above
# How it was run: as §1
row,Binder,SPOT peptide array binding signal intensity
1,B1,444

# Biological target: SpBzz1-D2
# Assay: as above
# How it was run: as §1
row,Binder,SPOT peptide array binding signal intensity
1,B1,0.5

# Biological target: SpCyk3
# Assay: as above
# How it was run: as §1
row,Binder,SPOT peptide array binding signal intensity
1,B1,5

# Biological target: SpHof1
# Assay: as above
# How it was run: as §1
row,Binder,SPOT peptide array binding signal intensity
1,B1,182

# Biological target: SpHof1-2
# Assay: as above
# How it was run: as §1
row,Binder,SPOT peptide array binding signal intensity
1,B1,16.8

# Biological target: SpHof1-3
# Assay: as above
# How it was run: as §1
row,Binder,SPOT peptide array binding signal intensity
1,B1,285

# Biological target: SpHse1
# Assay: as above
# How it was run: as §1
row,Binder,SPOT peptide array binding signal intensity
1,B1,326

# Biological target: SpLsb1
# Assay: as above
# How it was run: as §1
row,Binder,SPOT peptide array binding signal intensity
1,B1,153

# Biological target: SpLsb4
# Assay: as above
# How it was run: as §1
row,Binder,SPOT peptide array binding signal intensity
1,B1,1630

# Biological target: SpMyo1
# Assay: as above
# How it was run: as §1
row,Binder,SPOT peptide array binding signal intensity
1,B1,22.8

# Biological target: SpNbp2
# Assay: as above
# How it was run: as §1
row,Binder,SPOT peptide array binding signal intensity
1,B1,286

# Biological target: SpPex13
# Assay: as above
# How it was run: as §1
row,Binder,SPOT peptide array binding signal intensity
1,B1,26

# Biological target: SpRvs167
# Assay: as above
# How it was run: as §1
row,Binder,SPOT peptide array binding signal intensity
1,B1,536

# Biological target: SpSla1-D1-D2
# Assay: as above
# How it was run: as §1
row,Binder,SPOT peptide array binding signal intensity
1,B1,2

# Biological target: SpSla1-D3
# Assay: as above
# How it was run: as §1
row,Binder,SPOT peptide array binding signal intensity
1,B1,3

# Reference: the supplement of paper PMC4466140
